This passage reports growth inhibition results from PubChem BioAssay AID1259309 (ICCB-Longwood Screening Facility, Harvard Medical School, 2017).

“And” between values parts separate entries of the source, which are not always exact repeats. Equal entries are not always repeated. The whole screen tested about 330,000 compounds, of which about 1,800 (0.55%) were called active. Rule as the data show it: active = growth inhibition above about 68%; inactive = the rest. What follows is part of a selection rich in actives, with near analogues and random picks from the rest.

The assay can be described thus: growth inhibition of ugtP-null S. aureus, primary screen, RN4220 ugtP deletion, OD600 (AID 1259309).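 Also: plate controls were untreated wells for no effect and antibiotic for full effect.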 Particulars: 16 h, hits give high values.
Regarding `COc1cccc(C=NNC(=O)CSCC(=O)Nc2ccccc2)c1O`, the growth inhibition was -4.58% (inactive). Turning to `COc1ccc(CCNC(=O)C(Sc2ccccn2)c2ccccc2)cc1OC` (stereo unspecified), the growth inhibition is 9.85% (inactive).

Regarding `CCN1/C(=C/c2ccc3ccc(C)cc3[n+]2CC)Sc2ccccc21`, the growth inhibition was 100% (active). Regarding `CCc1ccc2c(c1)C1(NN=C(c3ccccc3)S1)C(=O)N2` (stereo unspecified), the growth inhibition is 95.8% (active). As for `Cc1ccccc1N/C(SCc1ccc(Cl)cc1)=C(/C#N)C(N)=O`, the growth inhibition is 84.4% (active). Consider `O=C(O)c1ccc(NC(=NS(=O)(=O)c2ccc(Cl)cc2)c2ccccc2)cc1`, for which the growth inhibition was 4.64% (inactive). In the case of `O=C(Nc1ccc2ccccc2c1)Nc1ccc2snnc2c1`, the growth inhibition was 94.2% (active). For `CC(=O)c1cnc(-c2ccccc2)s1`, the growth inhibition is -8.03% (inactive). With `Cc1cc(C(=O)CCl)c(C)n1CC1COc2ccccc2O1` (stereo unspecified), the growth inhibition is 90.8% (active). Take `CC(C)NC(=O)CC(=O)NN=Cc1c(F)cccc1Cl`: the growth inhibition was -1.54% (inactive). For `CC(=NN=C1SC(CC(=O)O)C(=O)N1c1ccccc1)c1ccc(C)cc1` (stereo unspecified), the growth inhibition was 7.85% (inactive). Regarding `CCc1nc(C)ccc1OCC(=O)N(CC)CC`, the growth inhibition was 2.97% (inactive).

Take `COC(=O)NN=Cc1cc(Br)ccc1OCc1ccccc1`: the growth inhibition is 20.2% (inactive). On to `Cc1cccc(OCC(=O)NC2CC(C)(C)NC(C)(C)C2)c1`, for which the growth inhibition is -2.79% (inactive). `Cc1ccc(S(=O)(=O)N=Cc2ccco2)cc1`: the growth inhibition was 4.28% (inactive). Turning to `CCCCCCCCn1c2c(c(=N)c3c1CCC3)CCCC2`, the growth inhibition was 100% (active). Consider `COc1ccccc1C(=O)NC(=S)Nc1ccccc1N1CCCCC1`, for which the growth inhibition was 93.3% (active). In the case of `Cc1csc(Nc2ccc(Cl)cc2)[n+]1-c1ccc(Cl)cc1`, the growth inhibition is 94.3% (active). Then `O=C(COC(=O)c1ccc([N+](=O)[O-])cc1Cl)NC(=O)c1ccccc1`, with -1.26% (inactive); and `COc1ccc(O)c(C=NNC(=O)CN2CCS(=O)(=O)CC2)c1`, with -0.335% (inactive). `CCN(CC(=O)Nc1ccc(OC)cc1)C(=O)CSCc1ccc(C)cc1`: the growth inhibition was 3.82% (inactive).

Take `CCC(=O)CC(c1ccc([N+](=O)[O-])cc1)c1c(O)c2ccccc2oc1=O` (stereo unspecified): the growth inhibition was 12% (inactive). On to `O=C1/C(=C/c2cccs2)CCC1C1CCCC1` (stereo unspecified), for which the growth inhibition is 8.34% (inactive). Turning to `O=C(COC(=O)c1ccc(F)cc1)NCC1COc2ccccc2O1` (stereo unspecified), the growth inhibition was -4.48% (inactive). Take `CCc1nnc(NN=Cc2c(Cl)cccc2Cl)n1N`: the growth inhibition is -4.51% (inactive). Take `O=C(O)C1=CC(c2ccc3c(c2)OCO3)CC(OCc2ccc(CO)cc2)O1` (stereo unspecified): the growth inhibition is -2.53% (inactive) and -0.0237% (inactive). Then `CCOc1ccc2c(c1)C(c1ccc(C)cc1)=NNC(c1ccc(C)cc1)=N2`, with 10.8% (inactive).

With `CC1CCCC(C)N1N=Cc1ccc([N+](=O)[O-])cc1` (stereo unspecified), the growth inhibition is 18% (inactive). In the case of `COCCN=C1NC(c2cccc(C(F)(F)F)c2)C(C(=O)OC)=C(C)N1Cc1ccccc1` (stereo unspecified) it was -23% (inactive); in that of `CCOC(=O)c1c(NC(=O)Cn2nc(C(F)(F)F)cc2C)sc2c1CCC2`, 2.33% (inactive). Then `COc1cc(C=NNC(=O)CC#N)ccc1Oc1nc(Cl)ncc1F`, with -1.11% (inactive); and `Cc1c(CCO)sc[n+]1CC(=O)OC12CC3CC(CC(C3)C1)C2`, with 7.76% (inactive); and `Cn1c(SCC(=O)NN=Cc2ccc([N+](=O)[O-])s2)nnc1-c1ccccc1`, with 100% (active). As to `Cc1cc([N+](=O)[O-])cc(C=NNC(=O)C2COc3ccccc3O2)c1O` (stereo unspecified), the growth inhibition is 9.3% (inactive). `Cc1c(O)ccc(C(Cc2ccc3ccccc3n2)=NN)c1O`: the growth inhibition is 7.02% (inactive). For the compound `COc1ccc2c(C)cc3nnnn3c2c1`, the growth inhibition is 3.97% (inactive). For the compound `CC(=NNC(=O)CSc1nc2ccccc2o1)c1cccc(O)c1`, the growth inhibition was 1.7% (inactive). As for `CC(C)(C)Cc1nnc(NC(=O)c2cc(-c3ccccc3)nc3ccccc23)s1`, the growth inhibition was -17.6% (inactive).

Consider `Cc1cccc(-n2c(C)cc(C=NNC(=O)c3ccco3)c2C)c1`, for which the growth inhibition was -2.71% (inactive). Turning to `ON=Cc1ccc(OCc2ccccc2)c(Br)c1`, the growth inhibition is 1.91% (inactive). `COc1ccc(C=NNC(=O)c2ccccc2OC)cc1COc1ccccc1[N+](=O)[O-]`: the growth inhibition was 4.98% (inactive). In the case of `Cc1ccc(OCC(=O)NN=Cc2ccc3c(c2)OCO3)cc1C` it was -11% (inactive); in that of `CCN(CC)Cc1c(C(=O)NN=Cc2ccncc2)nnn1-c1nonc1N`, 4.89% (inactive); in that of `Cc1nnc(SCC(=O)NC2CCCC2)s1`, -2.03% (inactive). With `O=[N+]([O-])c1cc(C=NNC(=Nc2ccccn2)c2ccccn2)ccc1O`, the growth inhibition is 66.8% (inactive). Consider `O=S(=O)([N-]c1nc2ccccc2nc1-[n+]1ccc(Cc2ccccc2)cc1)c1ccc(Br)s1`, for which the growth inhibition is 95.2% (active). Take `O=C(CSc1nc2ccccc2c(=O)n1-c1ccc(F)cc1)NC1CC1`: the growth inhibition was 2.6% (inactive). As to `OCc1ccc(-c2ccccc2)c(-c2ccccc2)c1`, the growth inhibition is 89.2% (active).

As for `c1ccc(C2C3CN(Cc4cccnc4)C(c4ccccc4)C34CC2(c2ccccc2)C4)cc1` (stereo unspecified), the growth inhibition was 0.638% (inactive). For `O=c1c2ccccc2nc(/C=C/c2ccc(F)cc2)n1-c1ccccc1O`, the growth inhibition was 97.9% (active). For the compound `CC[C@@H](C)[C@@H]1CN([C@@H](C)CN2CCC[C@H]2CN2C(N)=NC[C@H]2C(C)C)C(=N)N1CCc1ccc(Cl)c(Cl)c1`, the growth inhibition was 100% (active). Turning to `COc1ccc2nc(N=C(N)NC(=O)N3c4ccccc4Sc4ccccc43)nc(C)c2c1`, the growth inhibition was -21.3% (inactive). In the case of `CCCCCn1c(=O)c(C(=O)NCc2ccccc2)c(O)c2ccccc21`, the growth inhibition is 44.1% (inactive). As to `CCC1=C(OC(=O)N(CC)CC)N2C(=O)OC(=NCC3CC3)[C@]2(Cc2ccccc2)C2C1=CCC1C(=O)N(CC(=O)OC)C(=O)C12` (stereo partly specified), the growth inhibition was 5.55% (inactive).

Consider `O=C(/C=C/Nc1ccccc1)c1cnc(-c2ccccc2)s1`, for which the growth inhibition was -8.21% (inactive). Regarding `Cc1ccc(C(=O)/C=C/c2c(C)nn(-c3ccccc3)c2Cl)cc1`, the growth inhibition was -4.9% (inactive). For the compound `C=C(C)C(=O)Nc1cccc(C2=NOC3(C2)CC(C(N)=O)N(C(=O)c2ccccc2)C3)c1` (stereo unspecified), the growth inhibition was 0.731% (inactive). For `CC(C)=CCc1c(O)c(CC=C(C)C)c2occ(-c3ccc(O)cc3)c(=O)c2c1O`, the growth inhibition was 98.5% (active).

In the case of `CC(=NOC(=O)c1ccc(C)cc1)C(=O)c1ccc(Br)cc1`, the growth inhibition was 0.731% (inactive).

In the case of `O=C1/C(=C/c2cccs2)CCc2ccccc21`, the growth inhibition was 18.9% (inactive). In the case of `O=C(O)C(c1ccccc1)N1C(=O)/C(=C\c2ccc(-c3cccc(Cl)c3)o2)SC1=S` (stereo unspecified) it was 95.7% (active); in that of `Cc1ccc(C(=O)NCC(=O)NN=Cc2cccs2)cc1[N+](=O)[O-]`, 4.96% (inactive); in that of `Nc1nonc1-n1nnc(C(=O)NN=Cc2ccc(Cl)cc2Cl)c1CN1CCCCC1`, 6.34% (inactive). Take `COc1cc(C(c2c(O)c3ccccc3oc2=O)c2c(C)n(C)n(-c3ccccc3)c2=O)ccc1O` (stereo unspecified): the growth inhibition is 82.9% (active).

As to `O=C(NCc1ccc2c(c1)OCO2)c1c(-c2ccsc2)sc2ccccc12`, the growth inhibition is 13.5% (inactive).

In the case of `COc1ccc(Cl)cc1NC(=O)CN(C)C(=O)CCCc1c[nH]c2ccccc12`, the growth inhibition is 98.4% (active). `CC(Cc1ccccc1)=NNC(=O)CNC(=O)Cc1ccccc1`: the growth inhibition was 2.62% (inactive). In the case of `O=C(CN1CCCCCC1)Nc1ccc(Br)cc1[N+](=O)[O-]` it was 5.98% (inactive). As for `C/C(C=NNc1nc(C)cc(=O)[nH]1)=C\c1ccccc1`, the growth inhibition is -4.37% (inactive). For `CC(CC(=O)Nc1ccccn1)=NNC(=O)C(=O)Nc1cccc(C)c1`, the growth inhibition was 3.99% (inactive). For the compound `O=C(NN=Cc1cccnc1)C1CC1(c1ccccc1)c1ccccc1` (stereo unspecified), the growth inhibition was 9.47% (inactive).

`Cc1ccc(C=NNC(=O)CSc2nc3ccccc3n2C)s1`: the growth inhibition is 0.402% (inactive). `COC(=O)C1=C(c2ccc3ccccc3c2)CC2CCC1N2C(=O)NCc1ccc(F)cc1` (stereo unspecified): the growth inhibition is 12% (inactive). On to `Cc1ccccc1NC(=S)NNC(=O)c1cccc(Br)c1`, for which the growth inhibition is 23.5% (inactive). Then `Oc1ccc(CC2CNC(=S)N2CCc2cc(C(F)(F)F)cc(C(F)(F)F)c2)cc1` (stereo unspecified), with 10.9% (inactive) and 22.1% (inactive); and `NCCCCC(C(=O)N1CCNCC1)n1cc(CCC(=O)O)nn1` (stereo unspecified), with 3.28% (inactive). Take `C#CCOCCOCCOCCNc1nc(N2CCN(C(=O)C(CCCCN)n3cc(CCCC)nn3)CC2)nc(N2CCN(C(=O)C(C(C)CC)n3cc(CCCN=C(N)N)nn3)CC2)n1` (stereo unspecified): the growth inhibition is 11.2% (inactive). Regarding `COc1ccc(NC(=O)/C(Cl)=C(/Cl)S(=O)Cc2ccc(C)cc2)cn1` (stereo unspecified), the growth inhibition is 99.4% (active).

For `C#CCOCCOCCOCCNc1nc(N2CCN(C(=O)C(CCCCN)n3cc(C(N)CC(C)C)nn3)CC2)nc(N2CCN(C(=O)C(CCCCN)n3cc(C(N)CC(C)C)nn3)CC2)n1` (stereo unspecified), the growth inhibition was 0.321% (inactive). As to `Cc1cc(C)n(C(=O)CCNC(=O)c2ccccc2Cl)n1`, the growth inhibition is -2.2% (inactive).

Regarding `C/C(C=NNC(=O)c1nnn(-c2nonc2N)c1C(C)C)=C\c1ccccc1`, the growth inhibition is -3.08% (inactive). In the case of `COc1cccc(C2CC=C(C(=O)O)C(c3ccc(F)cc3)N2S(=O)(=O)c2ccc(C)cc2)c1` (stereo unspecified) it was 24.5% (inactive). With `COc1ccc(C(=O)Nc2cccc(/C=C(/CCC(=O)O)c3nc4ccccc4s3)c2)cc1`, the growth inhibition is -2.4% (inactive).

As for `CCCn1c(=O)c(-c2ccccc2)c(O)c2ccccc21`, the growth inhibition was 10.2% (inactive). On to `COc1ccc(C(=O)Nc2ccccc2C(=O)NN=Cc2ccccc2OC)cc1`, for which the growth inhibition was 10.4% (inactive). As to `Cc1nc2cc(NC(=O)Nc3cccc(F)c3)ccc2n1C`, the growth inhibition is -1.04% (inactive). In the case of `CC(C)CC(=O)NC(=S)Nc1cc(C(=O)O)ccc1Cl` it was 9.77% (inactive); in that of `Oc1ccc(C=NNc2cccc3cccnc23)c(O)c1`, 3.39% (inactive); in that of `CCCCC1CC1C(NC(=O)c1cccs1)c1ccc(C(F)(F)F)cc1` (stereo unspecified), 3.18% (inactive).

`CC(=O)Nc1ccc(C(=O)NN=CC2CC3C=CC2C3)cc1` (stereo unspecified): the growth inhibition was 9.12% (inactive).

Turning to `CC(=NNC(=O)C1CC1c1ccccc1)c1cccs1` (stereo unspecified), the growth inhibition is 3.01% (inactive).

Turning to `Cn1c2ccccc2c2cc(C=NNC(=O)c3ccc(N)cc3)ccc21`, the growth inhibition was -2.18% (inactive). With `Cc1cc(C(=O)NN=C2CCCC(C)C2)n[nH]1` (stereo unspecified), the growth inhibition was 1.57% (inactive).

For the compound `CCOc1ccc(-c2c(C(=O)NN=C(C)c3ccccc3OC)nnn2-c2nonc2N)cc1`, the growth inhibition was 7.28% (inactive). Regarding `Cc1ccc(C(=O)NC(=S)Nc2ccccc2C)cc1`, the growth inhibition is 83.5% (active). In the case of `CCOC(=O)NN=Cc1ccc(C)o1` it was 3.13% (inactive); in that of `O=C(OCC(=O)c1c[nH]c2ccccc12)c1cccc(O)c1`, -15.2% (inactive); in that of `Cn1c(=O)[nH]c(=O)c2c1nc(N1CCCCC1)n2CC=NNc1ccc(C(=O)O)cc1`, 10.4% (inactive). Then `C=CCOc1ccc(C(O)=C2C(=O)C(=O)N(CCCOC)C2c2ccc(O)c(OC)c2)cc1` (stereo unspecified), with 8.37% (inactive); and `Cc1ccc(-c2nnnn2C2CC(=NNC(N)=S)C3OCC2O3)cc1` (stereo unspecified), with 3.57% (inactive); and `O=C(COC(=O)c1cc[n+]([O-])cc1)Nc1ccc(Cl)c(C(F)(F)F)c1`, with -2.28% (inactive).
